Inconclusive results are not listed. The source made the active and inactive calls. Unless noted, calls come from the whole dose curve; as a rule, active = well fitted cell-killing curve with a large enough effect; inconclusive = small, poorly fitted or top-dose-only effect; inactive = flat fitted curve, though single readings scatter.
Key:
[1] = Cell Viability - LYMP2-025 (AID 976); note: series mostly up to about 92 µM
Method in brief: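 Human lymphoblastoid LYMP2-025 cells (2500/well) were pre-incubated 5 hr at 37 C, then treated with compounds for 24 hr at 37 C in complete medium. Viability was read as intracellular ATP by CellTiter-Glo luminescence; AC50 from Hill fits.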

[2] = Cell Viability - LYMP2-002 (AID 977); note: series mostly up to about 92 µM
Method in brief: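 Luminescent ATP readout (CellTiter-Glo, 30 min room temperature) after 24 h compound exposure at 37 C of a human lymphoblastoid line, 2500 cells/well. AC50 values derived by standard Hill fitting of qHTS concentration-response data.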

[3] = Cell Viability - LYMP2-006 (AID 978); note: series mostly up to about 92 µM; nearly all actives have a fitted effect of over 60% in size
Method in brief: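 Cells are seeded at 2500 per well and rested 5 hr at 37 C. Compounds are added across a concentration series for 24 hr at 37 C, after which ATP is quantified by luciferase luminescence.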

[4] = Cell Viability - LYMP2-007 (AID 979);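 note: cells exposed to compound for 24 h before reading; nearly all actives have a fitted effect of over 60% in size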
Method in brief: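 Human lymphoblastoid cells (2500/well) were plated in complete medium, incubated 5 hr at 37 C, then exposed to compounds for 24 hr at 37 C. Intracellular ATP was read by CellTiter-Glo luminescence after 30 min at room temperature; AC50 from Hill fits.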

[5] = Cell Viability - LYMP2-008 (AID 980); note: nearly all actives have a fitted effect of over 60% in size
Method in brief: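 Human lymphoblastoid cells (2500/well) were plated, held 5 hr at 37 C, then exposed to compounds for 24 hr at 37 C in complete medium. Intracellular ATP was read by CellTiter-Glo luminescence; AC50 from Hill-fitted concentration-response.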

[6] = Cell Viability - LYMP2-010 (AID 981); note: nearly all actives have a fitted effect of over 55% in size
Method in brief: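 Human lymphoblastoid LYMP2-010 cells (2500/well) were preincubated 5 hr at 37 C, then exposed to compounds for 24 hr at 37 C in complete medium. Intracellular ATP was measured by CellTiter-Glo luminescence after 30 min at room temperature; AC50 from Hill-fitted concentration-response.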

[7] = Cell Viability - LYMP2-012 (AID 982);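 note: cellular ATP by luciferase luminescence where a drop means cytotoxicity; cells exposed to compound for one day before reading; nearly all actives have a fitted effect of over 55% in size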
[8] = Cell Viability - LYMP2-014 (AID 983); note: series mostly up to about 92 µM; nearly all actives have a fitted effect of over 50% in size
Method in brief: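 Human lymphoblastoid cells (2500/well) were pre-incubated 5 hr at 37 C, then exposed to compounds in complete medium for 24 hr at 37 C. Intracellular ATP was read by CellTiter-Glo luminescence after 30 min at room temperature; AC50 from Hill fits.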

[9] = Cell Viability - LYMP2-016 (AID 984); note: nearly all actives have a fitted effect of over 55% in size
Method in brief: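 Cells were seeded at 2500 per well and rested 5 hr before a 24 hr compound exposure at 37 C. Viability was then gauged as cellular ATP by luciferase luminescence, with AC50 values fitted to the Hill equation.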

[10] = Cell Viability - LYMP2-018 (AID 985); note: nearly all actives have a fitted effect of over 50% in size
Method in brief: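 Human lymphoblastoid cells (2500/well) were pre-incubated 5 hr at 37 C, then exposed to compounds for 24 hr at 37 C in complete medium. Viability was read as intracellular ATP by CellTiter-Glo luminescence; AC50 values came from Hill-equation fits.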

[11] = Cell Viability - LYMP2-020 (AID 986); note: series mostly up to about 92 µM; nearly all actives have a fitted effect of over 55% in size
Method in brief: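 Human lymphoblastoid cells, 2500/well, were pre-incubated 5 hr at 37 C, then exposed to compounds for 24 hr at 37 C in complete medium. Intracellular ATP was read by CellTiter-Glo luminescence, and AC50 was derived by Hill fitting of concentration-response data.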

[12] = Cell Viability - LYMP2-022 (AID 987); note: nearly all actives have a fitted effect of over 55% in size
Method in brief: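 Human lymphoblastoid cells, 2500/well, preincubated 5 hr at 37 C, then exposed to compounds over a concentration range for 24 hr at 37 C in complete medium. Viability read as intracellular ATP by CellTiter-Glo luminescence after 30 min at room temperature; AC50 from Hill fits.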

[13] = Cell Viability - LYMP2-024 (AID 988); note: nearly all actives have a fitted effect of over 60% in size
Method in brief: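 Human lymphoblastoid cells (2500/well) in complete medium were preincubated 5 hr at 37 C, then exposed to compounds for 24 hr at 37 C. Intracellular ATP was read by CellTiter-Glo luminescence; AC50 from Hill-equation fits of concentration-response data.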

[14] = Cell Viability - LYMP2-026 (AID 989); note: nearly all actives have a fitted effect of over 50% in size
Method in brief: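 Human lymphoblastoid cells (2500/well) in complete medium were preincubated 5 hr at 37 C, then exposed to compounds for 24 hr at 37 C. Cellular ATP was read by CellTiter-Glo luminescence; AC50 from Hill-equation fits of concentration-response data.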

[15] = Cell Viability - LYMP1-002 - Assay at 40 hr (AID 994); note: nearly all actives have a fitted effect of over 60% in size
Method in brief: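 Human lymphoblastoid cells, 2500/well in complete medium, were preincubated 5 hr at 37 C, then exposed to compounds for 40 hr at 37 C. Intracellular ATP was read by CellTiter-Glo luminescence after 30 min at room temperature; AC50 from Hill-equation fits.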

[16] = qHTS Assay for Identification of Small Molecule Inducers of Hypoxia Response (AID 2120; active = well fitted curve in the direction sought with a large enough effect in the signal ratio, with a control signal flat, not every such curve was filed as active; the % refers to the signal ratio)
Method in brief: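 HRE-beta-lactamase reporter in CellSensor HRE-bla ME-180 cells, 2500 cells/well in Opti-MEM with 0.5% dialyzed FBS; compounds tested as titration series, 17 h at 37 degrees C. CCF4 substrate 2.5 h at room temperature; AC50 from 460/530 nm ratio.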

[17] = target: Estrogen receptor (Homo sapiens) (UniProt P03372); test: qHTS assay for small molecule antagonists of estrogen receptor alpha signaling (AID 588513; active = well fitted curve in the direction sought with a large enough effect in the signal ratio, with a control signal flat, not every such curve was filed as active; the % refers to the signal ratio)
Chain of Estrogen receptor (Homo sapiens) (P03372 whole entry, looked up): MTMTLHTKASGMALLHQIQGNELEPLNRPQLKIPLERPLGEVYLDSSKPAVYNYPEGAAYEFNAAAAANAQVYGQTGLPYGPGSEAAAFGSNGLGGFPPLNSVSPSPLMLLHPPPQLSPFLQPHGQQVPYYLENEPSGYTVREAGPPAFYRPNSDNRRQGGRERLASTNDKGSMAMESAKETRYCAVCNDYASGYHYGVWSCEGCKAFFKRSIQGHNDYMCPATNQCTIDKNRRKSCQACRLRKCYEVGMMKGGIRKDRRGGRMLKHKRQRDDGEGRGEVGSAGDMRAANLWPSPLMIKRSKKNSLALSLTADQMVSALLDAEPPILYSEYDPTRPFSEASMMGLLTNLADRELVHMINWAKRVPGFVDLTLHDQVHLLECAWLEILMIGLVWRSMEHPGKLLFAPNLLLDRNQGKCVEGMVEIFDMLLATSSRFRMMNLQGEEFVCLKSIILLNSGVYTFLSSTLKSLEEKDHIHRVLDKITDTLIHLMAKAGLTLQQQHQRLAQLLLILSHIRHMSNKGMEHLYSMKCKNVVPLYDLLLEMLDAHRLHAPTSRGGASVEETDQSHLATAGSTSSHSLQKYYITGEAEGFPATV
Method in brief: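 Fluorescence from CCF4 substrate after 2 h at room temperature gave reporter activity; cells had been exposed to compound and 0.5nM 17-beta-estradiol for 18 h at 37 C. Hill-equation fitting yielded IC50 and maximal response.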

[18] = target: Estrogen receptor (Homo sapiens) (UniProt P03372); test: qHTS assay for small molecule agonists of estrogen receptor alpha signaling (AID 588514; calls by dose curve; note: nearly all actives have a fitted effect of over 70% in size)
Method in brief: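 ER-alpha-UAS-bla GripTite HEK 293 cells in medium with 2% charcoal/dextran-treated FBS were treated with compound titrations at 37 C for 18 hrs; beta-lactamase reporter read by CCF4 fluorescence after 2 hrs at RT.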

[19] = Cell Viability - LYMP1-002 - Assay at 24 hr (AID 993)
Method in brief: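 Human lymphoblastoid LYMP1-002 cells, 2500/well in complete medium, were treated with compounds for 24 h at 37 C; intracellular ATP was read by CellTiter-Glo luminescence. AC50 values came from Hill-equation fits of qHTS concentration-response data.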

Measured: Potency

C/C(C=O)=C/c1ccccc1
not listed: [19]
inactive: all other assays above

C=C(C)C1CC=C(C)C(OC(C)=O)C1 (stereo not given)
not listed: [14]
inactive: all other assays above

CC/C=C/C#N
not listed: [14]
inactive: all other assays above

Cc1ccc(Cl)cc1
not listed: [19]
inactive: all other assays above

Nc1ccc([N+](=O)[O-])c(N)c1
not listed: [14]
inactive: all other assays above

CNc1ccc([N+](=O)[O-])cc1
not listed: [14]
inactive: all other assays above

O=C1CCC(=O)O1
not listed: [10]
inactive: all other assays above

C=C(C)C(=O)OCCCCCCCCCC
inactive: all assays above

Cc1ccccc1C#N
inactive: all assays above

Cc1ccccc1C(N)=O
not listed: [19]
inactive: all other assays above

CC(C)Nc1ccccc1
not listed: [14] | [19]
inactive: all other assays above

CCNc1cc(O)ccc1C
not listed: [10]
inactive: all other assays above

CCCCC(=O)N(C)C
not listed: [10]
inactive: all other assays above

CCOCC(=O)O
not listed: [7] | [10]
inactive: all other assays above

C=CCOC(=O)COCCC(C)C
not listed: [2]
inactive: all other assays above
